# PubChem BioAssay AID1159580 (chemical genetic matrix, 2015)
# Screen size: about 5,500 compounds; about 2,000 (36%) were called active. Another 18% or so got no clear call; they are omitted. This is one part of the list. Values without a mark were called inactive. No stated cut-off is given here; in the data, active means normalized growth mostly below about 0.91 (no sharp cut-off); inconclusive means no clear call, values can overlap the other calls; inactive means mostly above about 0.92.
# Test: chemical genetic growth profiling, strain panel (AID 1159580);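 further: tested at 20 µM; growth read once vehicle control cultures reached saturation at 30 °C; 1 = growth at the plate median or of vehicle wells; lower values mean less growth of the strain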
# Conditions: S. cerevisiae deletion strains, growth OD
smiles,measurement,setting,value
N#Cc1nn(-c2c(Cl)cc(C(F)(F)F)cc2Cl)c(N)c1S(=O)C(F)(F)F (stereo not drawn),normalized growth,"locus YAL021C, strain ccr4, hits give low values",0.995
same,normalized growth,"locus YAL026C, strain drs2, hits give low values",0.947
same,normalized growth,"locus YAL030W, strain snc1, hits give low values",0.986
same,normalized growth,"locus YBL061C, strain skt5, hits give low values",0.99
same,normalized growth,"locus YBR009C, strain hhf1, hits give low values",0.895 (active)
same,normalized growth,"locus YBR023C, strain chs3, hits give low values",1
same,normalized growth,"locus YBR171W, strain sec66, hits give low values",0.961
same,normalized growth,"locus YBR231C, strain swc5, hits give low values",1.01
same,normalized growth,"locus YBR279W, strain paf1, hits give low values",1
same,normalized growth,"locus YCL011C, strain gbp2, hits give low values",0.951
same,normalized growth,"locus YCL016C, strain dcc1, hits give low values",1.04
same,normalized growth,"locus YCL069W, strain vba3, hits give low values",0.998
same,normalized growth,"locus YCR088W, strain abp1, hits give low values",0.993
same,normalized growth,"locus YDL005C, strain med2, hits give low values",0.987
same,normalized growth,"locus YDL040C, strain nat1, hits give low values",0.982
same,normalized growth,"locus YDR001C, strain nth1, hits give low values",0.992
same,normalized growth,"locus YDR069C, strain doa4, hits give low values",0.965
same,normalized growth,"locus YDR137W, strain rgp1, hits give low values",0.576 (active)
same,normalized growth,"locus YDR159W, strain sac3, hits give low values",0.888
same,normalized growth,"locus YDR195W, strain ref2",1.15 [resistant] (active)
same,normalized growth,"locus YDR297W, strain sur2, hits give low values",0.961
same,normalized growth,"locus YDR334W, strain swr1, hits give low values",0.962
same,normalized growth,"locus YDR335W, strain msn5, hits give low values",1.01
same,normalized growth,"locus YDR392W, strain spt3, hits give low values",0.785
same,normalized growth,"locus YEL003W, strain gim4, hits give low values",0.936
same,normalized growth,"locus YEL037C, strain rad23, hits give low values",0.986
same,normalized growth,"locus YEL061C, strain CIN8 (second series), hits give low values",0.973
same,normalized growth,"locus YER015W, strain faa2, hits give low values",0.955
same,normalized growth,"locus YER016W, strain bim1, hits give low values",1.01
same,normalized growth,"locus YER111C, strain swi4, hits give low values",1.01
same,normalized growth,"locus YER155C, strain BEM2 (second series), hits give low values",1.02
same,normalized growth,"locus YFR010W, strain ubp6, hits give low values",0.939
same,normalized growth,"locus YGL167C, strain pmr1, hits give low values",0.966
same,normalized growth,"locus YGL173C, strain kem1, hits give low values",0.979
same,normalized growth,"locus YGL227W, strain vid30, hits give low values",0.99
same,normalized growth,"locus YGL240W, strain doc1, hits give low values",0.959
same,normalized growth,"locus YGL253W, strain hxk2, hits give low values",0.929
same,normalized growth,"locus YHR013C, strain ard1, hits give low values",1.01
same,normalized growth,"locus YHR027C, strain rpn1, hits give low values",0.968
same,normalized growth,"locus YHR030C, strain SLT2, hits give low values",1.01
same,normalized growth,"locus YHR079C, strain IRE1, hits give low values",1.02
same,normalized growth,"locus YHR142W, strain chs7, hits give low values",0.956
same,normalized growth,"locus YJL092W, strain hpr5, hits give low values",0.992
same,normalized growth,"locus YJL095W, strain BCK1 (second series), hits give low values",0.983
same,normalized growth,"locus YJL095W, strain BCK1, hits give low values",0.991
same,normalized growth,"locus YJL115W, strain asf1, hits give low values",0.99
same,normalized growth,"locus YJL129C, strain trk1, hits give low values",1.01
same,normalized growth,"locus YJL154C, strain vps35, hits give low values",0.978
same,normalized growth,"locus YJL164C, strain tpk1, hits give low values",0.926
same,normalized growth,"locus YJL166W, strain qcr8, hits give low values",0.94
same,normalized growth,"locus YJR066W, strain TOR1, hits give low values",0.962
same,normalized growth,"locus YKL160W, strain elf1, hits give low values",1.03
same,normalized growth,"locus YKR026C, strain gcn3, hits give low values",0.98
same,normalized growth,"locus YKR091W, strain srl3, hits give low values",0.989
same,normalized growth,"locus YLL001W, strain dnm1, hits give low values",0.918
same,normalized growth,"locus YLL026W, hits give low values",0.984
same,normalized growth,"locus YLL041C, strain sdh2, hits give low values",0.996
same,normalized growth,"locus YLR027C, strain aat2, hits give low values",0.955
same,normalized growth,"locus YLR113W, strain HOG1, hits give low values",0.964
same,normalized growth,"locus YLR221C, strain rsa3, hits give low values",0.89 (active)
same,normalized growth,"locus YLR258W, strain gsy2, hits give low values",1.01
same,normalized growth,"locus YLR262C, strain YPT6 (second series), hits give low values",0.521 (active)
same,normalized growth,"locus YLR320W, strain mms22, hits give low values",0.907
same,normalized growth,"locus YLR342W, strain FKS1, hits give low values",0.889 (active)
same,normalized growth,"locus YLR357W, strain rsc2, hits give low values",0.979
same,normalized growth,"locus YLR370C, strain arc18, hits give low values",1.01
same,normalized growth,"locus YLR384C, strain iki3, hits give low values",1.01
same,normalized growth,"locus YML120C, strain ndi1, hits give low values",0.909 (active)
same,normalized growth,"locus YMR058W, strain fet3, hits give low values",0.952
same,normalized growth,"locus YMR125W, strain sto1, hits give low values",1.03
same,normalized growth,"locus YMR129W, hits give low values",1.01
same,normalized growth,"locus YMR205C, strain PFK2, hits give low values",0.981
same,normalized growth,"locus YMR231W, strain pep5, hits give low values",0.998
same,normalized growth,"locus YNL071W, strain lat1, hits give low values",0.978
same,normalized growth,"locus YNL183C, strain NPR1, hits give low values",0.951
same,normalized growth,"locus YNL209W, strain ssb2, hits give low values",0.995
same,normalized growth,"locus YNL248C, strain rpa49, hits give low values",1.01
same,normalized growth,"locus YNL322C, strain KRE1 (second series), hits give low values",1
same,normalized growth,"locus YNR049C, strain mso1, hits give low values",1
same,normalized growth,"locus YOR001W, strain rrp6, hits give low values",0.901
same,normalized growth,"locus YOR070C, strain gyp1, hits give low values",1
same,normalized growth,"locus YOR080W, strain dia2, hits give low values",0.991
same,normalized growth,"locus YOR083W, strain WHI5, hits give low values",0.941
same,normalized growth,"locus YOR106W, strain vam3, hits give low values",0.981
same,normalized growth,"locus YOR231W, strain MKK1, hits give low values",1
same,normalized growth,"locus YOR265W, strain rbl2, hits give low values",0.967
same,normalized growth,"locus YOR270C, strain vph1, hits give low values",0.794
same,normalized growth,"locus YOR290C, strain snf2, hits give low values",1.02
same,normalized growth,"locus YPL051W, strain arl3, hits give low values",1.04
same,normalized growth,"locus YPL078C, strain atp4, hits give low values",0.99
same,normalized growth,"locus YPL106C, strain sse1, hits give low values",1.15
same,normalized growth,"locus YPL240C, strain hsp82, hits give low values",0.996
same,normalized growth,"locus YPL256C, strain CLN2, hits give low values",1.04
